Compound activity (PubChem BioAssay)
PrPC TRFRET – cell surface PrPC inhibition, primary TR-FRET screen; TR-FRET read-out; inhibition, % at 13.8 µM; 370,000 tested, 0.43% active; AID 720596; in the data active = inhibition above about 24%; also: 0% = median of the test wells and 100% = reference compound wells
MazF activator – activators of E. coli MazEF toxin-antitoxin RNase | P0AE70 | FAM/BHQ RNA-DNA oligo cleavage fluorescence, 5 h | activation, % at 20 µM | 350,000 tested, 0.32% active | AID 504720; in the data active = activation above about 50%
PrP UTR inh – inhibition of PrP 5' UTR reporter expression; cell-based PrP 5' UTR mRNA reporter, plate reader; inhibition, % (concentration not given with the values); 340,000 tested, 0.35% active; AID 488862; in the data active = inhibition above about 52%; also: 0 = median of the neutral control wells
DUSP3 inh – DUSP3 (human) phosphatase inhibition; P51452; recombinant VHR phosphatase, pNPP absorbance; inhibition, % at 13.3 µM; 290,000 tested, 0.52% active; in the data active = inhibition above about 50%
SARS 3CLpro inh – SARS-CoV 3CLpro protease inhibition; 290,000 tested, 0.14% active; recombinant SARS-CoV 3CLpro, quenched FRET peptide cleavage; P0C6X7; inhibition, % at 6 µM; AID 1706; in the data active = inhibition above about 12%
Mtb hypoxia rep – inhibitors of hypoxia-regulated fluorescent reporter in Mycobacterium tuberculosis | M. tuberculosis hypoxia-regulated fluorescent reporter, fluorescence | 300,000 tested, 0.1% active | fluorescence inhibition, % (test concentration not listed); in the data active = fluorescence inhibition mostly above about 23%, no sharp cut-off; inactive = mostly below about 17%
PrPC confirm – confirmation of inhibitors of cell surface human prion protein. shares compounds with PrPC TRFRET. cell surface PrPC level, TR-FRET. inhibition, % at 13.8 µM. 1,500 tested, 65% active; in the data active = inhibition above about 25%
LD9 tox – LD9 cell cytotoxicity, PrPc inhibitor counter-screen. shares compounds with PrPC TRFRET. LD9 cells cytotoxicity, luminescence viability. inhibition, % at 13.8 µM. 1,500 tested, 29% active; in the data active = inhibition above about 9.5%
Starred values were filed as active, the others as inactive; x = no result shown. This is a sample that favours compounds with a hit; in the whole collection about 1.5% have one here.

SMILES	PrPC TRFRET	MazF activator	PrP UTR inh	DUSP3 inh	SARS 3CLpro inh	Mtb hypoxia rep	PrPC confirm	LD9 tox
NCCCCC(N)c1cn(C(CCC(=O)O)C(=O)N2CCNCC2)nn1 (stereo unspecified)	x	x	x	x	x	-5.0	x	x
COc1ccc(CN2C(=NC(=O)COc3ccccc3)SC3CS(=O)(=O)CC32)cc1 (stereo unspecified)	-5.7	-12.7	-3.7	-9.3	-0.2	2.1	x	x
CCc1nc(SCC(=O)Nc2nc3c(s2)CCCC3)c2ccccc2n1	29.9*	-0.8	-8.4	18.9	-0.9	2.6	72.1*	-9.3
O=C1CCCCCC1=NNc1ccc(OCc2ccccc2)cc1	x	x	x	x	x	5.9	x	x
O=C(Nc1nc(-c2ccccc2)cs1)c1ccccc1NS(=O)(=O)c1ccc(F)cc1	35.4*	-6.3	-5.6	-1.5	9.0	11.6	29.6*	31.6*
CC1CCc2nc(NC(=O)Cc3cccs3)sc2C1 (stereo unspecified)	1.9	9.0	-111.6	14.6	4.6	x	x	x
CCCCCCCCN1C(=O)[C@@H](CC(=O)N2CCCC2)C[C@@]2(C(=O)OC)C1=C[C@H](C(C)C)O[C@@H]2C1CC1	30.2*	x	x	x	x	x	36.3*	-2.9
Cc1csc(NC(=O)CSc2nc(C(C)C)nc3ccccc23)n1	83.9*	-4.2	-17.6	11.3	-3.1	9.6	105.1*	-4.7
Cc1cc(NC(=O)c2sc(Nc3ccc(F)cc3)nc2N)no1	25.8*	2.0	-18.0	11.9	3.6	x	25.8*	12.6*
CCOC(=O)C(C)Sc1nc(-c2ccco2)cc(C(F)(F)F)c1C#N (stereo unspecified)	33.0*	-2.1	0.5	-6.6	-1.9	-6.0	49.3*	-1.1
Cc1ccc(CNC(=O)CON=Cc2ccc3c(c2)OCO3)cc1	x	x	x	x	x	-2.2	x	x
CCOc1ccc2nc(NC(=O)c3ccco3)sc2c1	30.7*	-2.5	13.9	20.4	-2.5	-5.0	38.7*	14.5*
CC(=O)Oc1oc(-c2ccccc2)nc1C=Nc1ccc(N(C)C)cc1	-8.1	11.1	-6.9	31.5	-1.5	14.9	x	x
NC(=O)c1cc(NC(=O)c2cc(Br)c(Br)s2)cc(C(N)=O)c1	45.6*	10.0	-24.7	8.3	0.4	11.1	46.9*	-0.5
CC1CC1C(=O)Nc1nc(-c2cccs2)c(-c2cccs2)s1 (stereo unspecified)	25.4*	9.1	-14.6	-19.2	-0.9	x	12.3	-2.8
CCC1(CC)Cc2ccccc2-c2nc(NN)[nH]c(=O)c21	-0.5	4.0	-13.5	24.9	2.5	10.1	x	x
CCCC(=O)NC(c1ccc(Cl)cc1Cl)c1ccc2cccnc2c1O (stereo unspecified)	28.1*	14.3	36.9	9.4	-1.4	x	24.4	11.9*
COc1ccc(NC(=S)N2CCN(CC=Cc3ccccc3)CC2)cc1	x	x	x	x	x	3.2	x	x
COC(=O)[C@]12C[C@H](CC(=O)N3CCCCC3)C(=O)N(CCC3=CCCCC3)C1=C[C@H](C(C)C)O[C@@H]2C1CC1	29.5*	x	x	x	x	x	31.6*	-2.3
Cc1ccc(S(=O)(=O)N2C(c3cccc(Cl)c3)CC=C(C(=O)O)C2c2ccccc2F)cc1 (stereo unspecified)	x	x	x	x	x	12.5	x	x
COc1ccccc1C=CC(=O)NCC(=O)NN=Cc1ccc2c(c1)OCO2	x	x	x	x	x	2.7	x	x
N#CC(=NO)c1nc2ccccc2[nH]1	x	x	x	x	x	0.9	x	x
CC1OC2CC(=O)OC2C2=C1C(=O)c1c(O)cccc1C2=O (stereo unspecified)	81.0*	x	x	x	x	x	92.7*	98.8*
COc1cccc(NC(=O)CC2SC(=NS(=O)(=O)c3ccccc3)N(c3ccccc3)C2=O)c1 (stereo unspecified)	x	x	x	x	x	-3.1	x	x
O=c1cc(CNc2cc(C(F)(F)F)cc(C(F)(F)F)c2)nc2sccn12	28.6*	2.7	-21.4	10.3	11.8	2.5	19.6	-7.3
SMILES	PrPC TRFRET	MazF activator	PrP UTR inh	DUSP3 inh	SARS 3CLpro inh	Mtb hypoxia rep	PrPC confirm	LD9 tox
C[C@@H]1CC=C[C@H]2[C@H]1C(=O)N(Cc1ccccc1)[C@H]2c1ccc2ccccc2c1Br	41.6*	-1.2	3.7	27.1	x	x	50.3*	-2.6
COc1ccc(Nc2nc(N3CCCC3)c3ccccc3n2)cc1	24.5*	-4.7	-8.0	-11.2	-3.7	x	31.4*	23.8*
C=CCOC(=O)C1=CC(c2ccc(C(F)(F)F)cc2)CC(OCc2ccc(CO)cc2)O1 (stereo unspecified)	x	x	x	x	x	7.3	x	x
OCCN(C=Nc1nc(-c2ccc(Br)cc2)cs1)CCO	x	x	x	x	x	5.3	x	x
Brc1cc2[nH]cnc2c2ccccc12	60.8*	5.4	-11.8	-11.0	-0.2	11.0	78.8*	-8.2
COc1ccccc1C(=O)NCCC(=O)N1CCN(c2ccc(C(F)(F)F)cn2)CC1	4.6	0.7	-1.4	x	x	0.5	x	x
COC(=O)C(NC(=O)NCc1ccccc1Cl)C(C)C (stereo unspecified)	x	x	x	x	x	7.5	x	x
O=C1N/C(=C/c2ccc(N3CCCC3)cc2)C(=O)N1c1ccccc1	-0.4	-18.9	-52.7	2.1	6.3	12.7	x	x
COc1ccccc1N1CCN(C2CCCN(C(=O)c3cscn3)C2)CC1 (stereo unspecified)	1.7	7.5	-5.1	5.3	-2.8	x	x	x
Cc1cc(=O)[nH]c(NN=Cc2ccc3c(c2)OCCO3)n1	x	x	x	x	x	-7.0	x	x
CC[C@H](C)[C@@H]1NC(=O)[C@@H](CC(C)C)NC(=O)[C@H](C(C)C)NC(=O)[C@H]2CSSC[C@H](NC1=O)C(=O)N2	40.9*	x	x	x	x	x	46.7*	98.9*
COc1ccc(S(=O)(=O)N(C)CC2Oc3c(NC(=O)c4ccncc4)cccc3C(=O)N(C(C)CO)CC2C)cc1 (stereo unspecified)	x	x	x	x	x	3.2	x	x
COC(=O)[C@]1(Cc2ccccc2)NC(c2ccc(-c3ccc(Cl)c(Cl)c3)cc2)C2C(=O)N(C)C(=O)C21 (stereo partly specified)	x	x	x	x	x	20.8	x	x
COC(=O)[C@]12C[C@H](CC(=O)N3CCCC3)C(=O)N(CCC3=CCCCC3)C1=C[C@H](C(C)C)O[C@@H]2C1CC1	27.9*	x	x	x	x	x	30.8*	-3.3
Cc1cccc(C)c1-n1c(SCC(=O)N2CC(=O)Nc3ccccc32)nc2ccccc2c1=O	26.8*	2.8	-14.8	2.6	2.2	1.3	18.2	0.5
COC(=O)c1cnn(-c2ccccc2)c1C=NNC(=S)Nc1ccc(Cl)cc1	x	x	x	x	x	-10.4	x	x
O=C1C(=O)c2ccccc2-c2ccccc21	27.0*	4.3	-45.9	26.9	4.4	x	64.8*	98.7*
CC1CCCCN1S(=O)(=O)c1ccc(C(=O)Nc2ccccc2-c2nc3ccccc3[nH]2)cc1 (stereo unspecified)	3.1	-1.9	-22.4	22.7	-7.0	4.4	x	x
Cc1nnc2c(SC(C)C)nc3ccccc3n12	33.4*	11.9	-6.4	7.9	-1.9	14.6	46.9*	-8.3
Cc1noc(C)c1NC(=O)Nc1ccc2c(c1)CC(=O)N(C(C)CO)CC(C)C(CN(C)CC1CCCCC1)O2 (stereo unspecified)	x	x	x	x	x	6.5	x	x
CCc1cc2ccccc2nc1SCC(=O)Nc1cc(C)on1	29.9*	18.4	-3.3	17.6	5.6	x	68.8*	-1.6
c1ccc(Sc2ncnc3ccccc23)cc1	-2.2	4.5	-29.9	-0.1	1.0	x	x	x
CC(C)c1nc(SCC(=O)Nc2ccc(N(C)C)cc2)c2ccccc2n1	79.0*	6.5	-37.7	36.4	-4.1	12.1	93.3*	-5.1
